# Source: PubChem BioAssay AID1159580 (chemical genetic matrix, 2015)
# The campaign covered roughly 5,500 compounds. About 2,000 (36%) were called active. Another 18% or so got no clear call; they are omitted. Some of the results follow. Values without a mark were called inactive. No stated cut-off is given here; in the data, active means normalized growth mostly below about 0.91 (no sharp cut-off); inconclusive means no clear call, values can overlap the other calls; inactive means mostly above about 0.92.
# Assay: chemical genetic growth profiling, strain panel (AID 1159580);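 further: tested at 20 µM; growth read once vehicle control cultures reached saturation at 30 °C; 1 = growth at the plate median or of vehicle wells; lower values mean less growth of the strain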
# Details: growth OD
structure (smiles),measurement,setting,value
C#C[C@]1(O)CCC2C3CCC4=CC(=O)CC[C@@H]4C3CC[C@@]21C (some centres undefined),normalized growth,"S. cerevisiae deletion strains, locus YJR066W, strain TOR1, active compounds read low",0.909
same,normalized growth,"S. cerevisiae deletion strains, locus YKL009W, strain mrt4, active compounds read low",0.954
same,normalized growth,"S. cerevisiae deletion strains, locus YKL068W, active compounds read low",0.989
same,normalized growth,"S. cerevisiae deletion strains, locus YKL085W, strain MDH1 (second series), active compounds read low",0.986
same,normalized growth,"S. cerevisiae deletion strains, locus YKL085W, strain MDH1, active compounds read low",0.986
same,normalized growth,"S. cerevisiae deletion strains, locus YKL160W, strain elf1, active compounds read low",1.01
same,normalized growth,"S. cerevisiae deletion strains, locus YKL190W, strain CNB1, active compounds read low",0.977
same,normalized growth,"S. cerevisiae deletion strains, locus YKR001C, strain vps1, active compounds read low",0.946
same,normalized growth,"S. cerevisiae deletion strains, locus YKR026C, strain gcn3, active compounds read low",0.979
same,normalized growth,"S. cerevisiae deletion strains, locus YKR091W, strain srl3, active compounds read low",0.982
same,normalized growth,"S. cerevisiae deletion strains, locus YLL001W, strain dnm1, active compounds read low",0.972
same,normalized growth,"S. cerevisiae deletion strains, locus YLL026W, active compounds read low",0.994
same,normalized growth,"S. cerevisiae deletion strains, locus YLL041C, strain sdh2, active compounds read low",0.974
same,normalized growth,"S. cerevisiae deletion strains, locus YLR027C, strain aat2, active compounds read low",0.983
same,normalized growth,"S. cerevisiae deletion strains, locus YLR039C, strain RIC1, active compounds read low",0.862
same,normalized growth,"S. cerevisiae deletion strains, locus YLR058C, strain SHM2, active compounds read low",0.989
same,normalized growth,"S. cerevisiae deletion strains, locus YLR102C, strain apc9, active compounds read low",0.978
same,normalized growth,"S. cerevisiae deletion strains, locus YLR113W, strain HOG1, active compounds read low",0.958
same,normalized growth,"S. cerevisiae deletion strains, locus YLR221C, strain rsa3, active compounds read low",0.991
same,normalized growth,"S. cerevisiae deletion strains, locus YLR258W, strain gsy2, active compounds read low",0.993
same,normalized growth,"S. cerevisiae deletion strains, locus YLR262C, strain YPT6 (second series), active compounds read low",0.916
same,normalized growth,"S. cerevisiae deletion strains, locus YLR262C, strain YPT6, active compounds read low",0.818
same,normalized growth,"S. cerevisiae deletion strains, locus YLR268W, strain sec22, active compounds read low",0.94
same,normalized growth,"S. cerevisiae deletion strains, locus YLR320W, strain mms22, active compounds read low",0.98
same,normalized growth,"S. cerevisiae deletion strains, locus YLR330W, strain CHS5, active compounds read low",0.995
same,normalized growth,"S. cerevisiae deletion strains, locus YLR342W, strain FKS1 (second series), active compounds read low",0.923
same,normalized growth,"S. cerevisiae deletion strains, locus YLR342W, strain FKS1, active compounds read low",0.976
same,normalized growth,"S. cerevisiae deletion strains, locus YLR357W, strain rsc2, active compounds read low",0.988
same,normalized growth,"S. cerevisiae deletion strains, locus YLR370C, strain arc18, active compounds read low",0.969
same,normalized growth,"S. cerevisiae deletion strains, locus YLR371W, strain rom2, active compounds read low",0.983
same,normalized growth,"S. cerevisiae deletion strains, locus YLR384C, strain iki3, active compounds read low",0.982
same,normalized growth,"S. cerevisiae deletion strains, locus YLR418C, strain cdc73, active compounds read low",0.915
same,normalized growth,"S. cerevisiae deletion strains, locus YML016C, strain PPZ1, active compounds read low",0.991
same,normalized growth,"S. cerevisiae deletion strains, locus YML032C, strain rad52, active compounds read low",0.978
same,normalized growth,"S. cerevisiae deletion strains, locus YML120C, strain ndi1, active compounds read low",0.977
same,normalized growth,"S. cerevisiae deletion strains, locus YML124C, strain tub3, active compounds read low",0.98
same,normalized growth,"S. cerevisiae deletion strains, locus YMR058W, strain fet3, active compounds read low",0.965
same,normalized growth,"S. cerevisiae deletion strains, locus YMR078C, strain ctf18, active compounds read low",0.964
same,normalized growth,"S. cerevisiae deletion strains, locus YMR125W, strain sto1, active compounds read low",0.995
same,normalized growth,"S. cerevisiae deletion strains, locus YMR129W, active compounds read low",0.974
same,normalized growth,"S. cerevisiae deletion strains, locus YMR205C, strain PFK2, active compounds read low",0.985
same,normalized growth,"S. cerevisiae deletion strains, locus YMR223W, strain ubp8, active compounds read low",0.971
same,normalized growth,"S. cerevisiae deletion strains, locus YMR231W, strain pep5, active compounds read low",0.981
same,normalized growth,"S. cerevisiae deletion strains, locus YMR307W, strain GAS1, active compounds read low",0.874
same,normalized growth,"S. cerevisiae deletion strains, locus YNL067W, strain RPL9B, active compounds read low",0.969
same,normalized growth,"S. cerevisiae deletion strains, locus YNL071W, strain lat1, active compounds read low",0.964
same,normalized growth,"S. cerevisiae deletion strains, locus YNL128W, strain TEP1, active compounds read low",0.992
same,normalized growth,"S. cerevisiae deletion strains, locus YNL183C, strain NPR1, active compounds read low",0.924
same,normalized growth,"S. cerevisiae deletion strains, locus YNL209W, strain ssb2, active compounds read low",0.997
same,normalized growth,"S. cerevisiae deletion strains, locus YNL233W, strain BNI4, active compounds read low",0.996
same,normalized growth,"S. cerevisiae deletion strains, locus YNL248C, strain rpa49, active compounds read low",0.985
same,normalized growth,"S. cerevisiae deletion strains, locus YNL250W, strain rad50, active compounds read low",0.981
same,normalized growth,"S. cerevisiae deletion strains, locus YNL271C, strain bni1, active compounds read low",0.964
same,normalized growth,"S. cerevisiae deletion strains, locus YNL298W, strain CLA4, active compounds read low",0.976
same,normalized growth,"S. cerevisiae deletion strains, locus YNL307C, strain MCK1, active compounds read low",0.902 (active)
same,normalized growth,"S. cerevisiae deletion strains, locus YNL322C, strain KRE1 (second series), active compounds read low",0.98
same,normalized growth,"S. cerevisiae deletion strains, locus YNR049C, strain mso1, active compounds read low",0.984
same,normalized growth,"S. cerevisiae deletion strains, locus YNR052C, strain pop2, active compounds read low",0.97
same,normalized growth,"S. cerevisiae deletion strains, locus YOL006C, strain TOP1, active compounds read low",0.919
same,normalized growth,"S. cerevisiae deletion strains, locus YOL012C, strain htz1",1.68
same,normalized growth,"S. cerevisiae deletion strains, locus YOL147C, strain pex11, active compounds read low",0.983
same,normalized growth,"S. cerevisiae deletion strains, locus YOR001W, strain rrp6, active compounds read low",0.943
same,normalized growth,"S. cerevisiae deletion strains, locus YOR061W, strain CKA2, active compounds read low",0.985
same,normalized growth,"S. cerevisiae deletion strains, locus YOR069W, strain VPS5, active compounds read low",0.988
same,normalized growth,"S. cerevisiae deletion strains, locus YOR070C, strain gyp1, active compounds read low",0.986
same,normalized growth,"S. cerevisiae deletion strains, locus YOR080W, strain dia2, active compounds read low",0.994
same,normalized growth,"S. cerevisiae deletion strains, locus YOR083W, strain WHI5, active compounds read low",1.03
same,normalized growth,"S. cerevisiae deletion strains, locus YOR106W, strain vam3, active compounds read low",0.999
same,normalized growth,"S. cerevisiae deletion strains, locus YOR136W, strain idh2, active compounds read low",0.997
same,normalized growth,"S. cerevisiae deletion strains, locus YOR144C, strain elg1, active compounds read low",0.98
same,normalized growth,"S. cerevisiae deletion strains, locus YOR184W, strain ser1, active compounds read low",0.848 (active)
same,normalized growth,"S. cerevisiae deletion strains, locus YOR231W, strain MKK1, active compounds read low",0.984
same,normalized growth,"S. cerevisiae deletion strains, locus YOR265W, strain rbl2, active compounds read low",0.983
same,normalized growth,"S. cerevisiae deletion strains, locus YOR270C, strain vph1, active compounds read low",0.901
same,normalized growth,"S. cerevisiae deletion strains, locus YOR290C, strain snf2, active compounds read low",0.981
same,normalized growth,"S. cerevisiae deletion strains, locus YOR316C, strain cot1, active compounds read low",0.978
same,normalized growth,"S. cerevisiae deletion strains, locus YPL051W, strain arl3, active compounds read low",0.986
same,normalized growth,"S. cerevisiae deletion strains, locus YPL055C, strain LGE1, active compounds read low",0.997
same,normalized growth,"S. cerevisiae deletion strains, locus YPL078C, strain atp4, active compounds read low",0.974
same,normalized growth,"S. cerevisiae deletion strains, locus YPL106C, strain sse1, active compounds read low",1.06
same,normalized growth,"S. cerevisiae deletion strains, locus YPL240C, strain hsp82, active compounds read low",0.991
same,normalized growth,"S. cerevisiae deletion strains, locus YPL241C, strain CIN2, active compounds read low",0.996
same,normalized growth,"S. cerevisiae deletion strains, locus YPL256C, strain CLN2, active compounds read low",0.942
same,normalized growth,"S. cerevisiae deletion strains, locus YPR119W, strain clb2, active compounds read low",0.982
same,normalized growth,"S. cerevisiae deletion strains, locus YPR141C, strain kar3, active compounds read low",0.982
same,normalized growth,"S. cerevisiae deletion strains, locus YPR163C, strain tif3, active compounds read low",0.986
same,normalized growth,"S. cerevisiae deletion strains, locus YPR167C, strain met16, active compounds read low",0.977
same,normalized growth,"S. cerevisiae deletion strains, strain wtn01, active compounds read low",0.962
same,normalized growth,"S. cerevisiae strains, strain wild type, active compounds read low",0.986
